71 compounds from PubChem BioAssay AID485313 (National Center for Advancing Translational Sciences (NCATS), 2010) can be followed below.

The campaign covered roughly 320,000 compounds. About 7,600 (2.4%) were called active. Where a call stands in place of a potency, no number is given. Roughly 3% stayed inconclusive and do not appear here. The sample holds actives, similar compounds and a random draw of the others, so the mix is not that of the screen. The call rests on the fitted dose curve; in most records, active means well fitted activation curve with a large enough effect; inconclusive means small, poorly fitted or top-dose-only effect; inactive means no such curve, though single readings can be large or run the other way.
Potency means the concentration at half of the fitted maximal effect.

A short description of this experiment: qHTS Assay for NPC1 Promoter Activators. Further: nearly all actives have a fitted effect of over 60% in size. The note with it: Huh7 NPC1 promoter luciferase reporter, 24 h; series mostly up to 9.22 µM. The essentials:
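Luciferase expression driven by the NPC1 promoter was measured in stably transfected Huh7 cells after a 24 h compound incubation, using a luciferase reagent and a luminescence read.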
Take `CC(=O)C1(C)N(O)C(C)(C)C(c2cccs2)=[N+]1[O-]` (stereo unspecified): the Potency is 100 nM (active). Take `O=C(CC1C(=O)NCCN1CC(c1ccccc1)c1ccccc1)NCC1CCOCC1` (stereo unspecified): the Potency result was “inactive”. For `COc1ccc(-c2nnc3n2CCCCC3)cc1` the value was “inactive”; for `Clc1ccc(-c2cc(-c3ccccn3)on2)c(Cl)c1`, 100 nM (active). For `COc1ccc(Cl)cc1C(=O)OCC(=O)NCc1cccs1` the value was “inactive”. Take `CC(C)(C)OC(=O)NCCCCCNC(=O)c1[nH]cnc1C(=O)Nc1nccs1`: the Potency entry was “inactive”. For `N#Cc1ccc(CSc2nnc3ccccn23)cc1` the value was “inactive”; for `COc1ccc(-c2cn3ccc(C)cc3n2)cc1`, 112 nM (active); for `CS(=O)(=O)N1CCN(C(=O)Cc2ccccc2)CC1`, “inactive”. The value for `O=C(Nc1ccon1)c1sc2ccccc2c1Cl` was 3980 nM (active); that for `CS(=O)(=O)n1nc(-c2ccccc2)nc1NCc1ccco1` was “inactive”; that for `COc1ccc(CCNC(=O)COc2ccc3c(c2)OCO3)cc1` was “inactive”. As to `Cc1cccc(C)c1NC(=O)CSc1nc2c([nH]1)c(=O)n(C)c(=O)n2C`, the Potency entry was “inactive”. Consider `Cc1ccc(-c2noc(CSc3nnc(-c4ccncc4)n3-c3ccc(F)cc3)n2)cc1`, for which the Potency entry was “inactive”. The value for `Nc1c(C(=O)NCc2ccccc2)sc2nc3c(cc12)C(=O)CCC3` was “inactive”; that for `C/C(=N\Nc1ccc(S(N)(=O)=O)cc1[N+](=O)[O-])c1cccs1` was “inactive”. For `O=C(Nc1ccc2c(c1)OCO2)C1CC1(Cl)Cl` (stereo unspecified) the value was “inactive”; for `O=C(Nc1cccc2cccnc12)c1cccc(Cl)c1`, “inactive”. As for `CCC1(CC)NC(=O)N(CC(=O)OCC(=O)c2cc(C)c(C)cc2C)C1=O`, the Potency result was “inactive”. For `CC(NC(=O)CN(C)S(=O)(=O)c1ccc(F)cc1)C1CC2CCC1C2` (stereo unspecified) the value was “inactive”; for `O=C(CSc1ccccc1)Nc1cccc(S(=O)(=O)N2CCCCC2)c1`, “inactive”; for `CCCn1c(=O)c(C(=O)Nc2cc(C)ccn2)c(O)c2ccccc21`, “inactive”.

With `CCc1ccc(CN(C)C(C)C(=O)Nc2ccc(S(=O)(=O)N3CCCC3)cc2)cc1` (stereo unspecified), the Potency entry was “inactive”.

As to `CC(=O)c1ccc(N2Cc3ccccc3C2)cc1`, the Potency is 2510 nM (active). The value for `CCN(CC(=O)Nc1ccccc1C(=O)NC1CC1)Cc1cccs1` was “inactive”; that for `CN(C(=O)CSc1nnc(-c2n[nH]c3ccccc23)o1)c1ccccc1` was “inactive”. The value for `Cc1cc(C)cc(-c2nnc(SCC(=O)NC3CC3)o2)c1` was “inactive”; that for `Cc1nnc(NC(=O)/C=C/c2ccco2)s1` was 2510 nM (active); that for `COc1ccc(-c2csc(Nc3ccccn3)n2)cc1` was 631 nM (active).

In the case of `O=C(Nc1cc(C(F)(F)F)ccc1Cl)C(=O)N1CCCCC1`, the Potency entry was “inactive”. In the case of `Cc1nnc(NC(=O)c2ccc3nccnc3c2)s1`, the Potency entry is “inactive”. The value for `Cc1ccc(SCCC(=O)NC(C(C)C)C(C)C)cc1` was “inactive”; that for `O=C(COC(=O)c1ccc(O)cc1O)NNC(=O)c1cccs1` was “inactive”; that for `Cc1ccc(S(=O)(=O)Nc2nc(CN3CCOCC3)nc3sc(C)c(C)c23)cc1` was “inactive”. For the compound `COC(=O)CSc1nc2ccccc2c(=O)n1Cc1ccccc1`, the Potency entry is “inactive”. As for `CN(C(=O)C1CCOC1)c1nnc(-c2cccnc2)s1` (stereo unspecified), the Potency result is “inactive”. The value for `COc1ccc(-c2cc3ncccc3cn2)cc1` was 2240 nM (active). The value for `CCN(C(=O)COC(=O)CCOc1cccc(C)c1)c1c(N)n(Cc2ccccc2)c(=O)[nH]c1=O` was “inactive”. Turning to `COc1ccc(S(=O)(=O)N2CCC(C(=O)N3CCCC3)CC2)cc1C`, the Potency result is “inactive”.

As to `Cc1ccc(NC(=O)CCCNC(=O)c2ccc(Cl)cc2)cc1S(=O)(=O)N1CCOCC1`, the Potency result was “inactive”. `OC(c1nc2ccccc2[nH]1)C(O)C(O)C(O)c1nc2ccccc2[nH]1` (stereo unspecified): the Potency result is “inactive”. Take `COc1ccc(C(C)(C)C)cc1NC(=O)CCN1C(=O)C2CCCCC2C1=O` (stereo unspecified): the Potency entry is “inactive”. For `CN1CCN(c2ccc(NC(=O)c3ccccc3)cc2)CC1` the value was 2510 nM (active). For `COc1ccc(OCCCC(=O)NCCc2ccccc2)cc1` the value was “inactive”; for `Cc1cccc(/C(N)=N/OC(=O)c2ccccc2Cl)c1`, 89.1 nM (active); for `O=C(Oc1cccc(NC2=NS(=O)(=O)c3ccccc32)c1)c1ccncc1`, “inactive”. For `O=C(N/N=C/c1ccc([N+](=O)[O-])cc1)c1c[nH]c2ccccc12` the value was “inactive”.

As to `CC(=O)c1sc(NC(=O)CCN2C(=O)C3CC=CCC3C2=O)nc1-c1ccccc1` (stereo unspecified), the Potency entry is “inactive”.

Turning to `CCOc1ccc(OCc2cccc(C(=O)N(CC)CC)c2)cc1`, the Potency was 251 nM (active). The value for `O=S(=O)(Nc1ccc(-n2cnnn2)cc1)c1ccc(Cl)cc1` was “inactive”; that for `COc1ccc(-c2noc(-c3ccc(C)cc3)n2)cc1` was 2000 nM (active); that for `COc1ccccc1CC(=O)Nc1ccc(F)cc1F` was “inactive”. For `Cc1ccc(NC(=O)c2cc3ccccc3o2)cc1`, the Potency is 3160 nM (active).

With `COc1ccc(-c2cc(C(F)(F)F)nc(NCc3cccnc3)n2)cc1`, the Potency entry was “inactive”. The value for `CN(C)c1nc(-c2cccnc2)nc(-c2ccc(Cl)cc2)c1C#N` was “inactive”; that for `CCCCN1C(=O)C(=O)N(CC(=O)Nc2cccc(C(C)=O)c2)C1=O` was “inactive”; that for `CCOC(=O)CSc1nnc(-c2cccc(Br)c2)o1` was “inactive”. With `C[C@H](NC(=O)c1[nH]cnc1C(=O)Nc1nccs1)c1ccccc1`, the Potency entry is “inactive”. On to `CCOC(=O)C1=C(c2ccccc2)O/C(=C(/C(=O)OC)C(F)(F)F)S1`, for which the Potency result was “inactive”. For `O=C(Nc1cccnc1Cl)c1cc(-c2cccc(Cl)c2)on1` the value was “inactive”; for `O=C(Nc1ccc(Cl)cc1)c1ccsn1`, 3160 nM (active); for `CC(C)CN(C(=O)CSc1ncnc2sccc12)C1CCS(=O)(=O)C1` (stereo unspecified), “inactive”. For `COc1ccc(CCCc2nnc(SCc3nc4ccccc4c(=O)[nH]3)n2C)cc1` the value was “inactive”; for `Cc1cc(NC(=O)CSc2nc3c(cc2C#N)CCCCC3)no1`, 1410 nM (active); for `CC(=O)NCc1ccc(-c2csc(NC(=O)CCCc3nc4ccccc4c(=O)[nH]3)n2)cc1`, “inactive”. For `O=C1C=C(c2ccnc3cc(Cl)ccc23)C[C@@H](c2ccc3c(c2)OCO3)C1`, the Potency result is “inactive”. As to `CCOc1ncccc1C(=O)OCC(=O)Nc1cccc(S(=O)(=O)N2CCCCCC2)c1`, the Potency result is “inactive”. The value for `O=C(Nc1ccc(NC(=O)c2ccco2)c(Cl)c1)c1cccc([N+](=O)[O-])c1` was “inactive”. The value for `Cn1c(S(=O)(=O)O)nc2ccccc21` was “inactive”. For `CCOc1ccc(C(=O)CCC(=O)Nc2ccncc2)cc1` the value was “inactive”.

As for `N#Cc1nc(Cc2ccccc2)oc1NCCc1ccccc1`, the Potency is 3160 nM (active).
